# Source: PubChem BioAssay AID2017 (National Center for Advancing Translational Sciences (NCATS), 2009)
# Results filed as inconclusive are left out. Calls of active or inactive are those of the source. Calls follow the shape of the dose curve; as a rule, active = well fitted curve in the direction sought with a large enough effect; inconclusive = small, poorly fitted or top-dose-only effect, or another doubt; inactive = no such curve, though single readings can be large or run the other way.
# Biological target: 4-diphosphocytidyl-2-C-methyl-D-erythritol kinase, chloroplastic (Arabidopsis thaliana) (UniProt O81014)
# Test: Confirmatory Assay for Inhibitors of Human Galactokinase (GALK): CDP-Me assay counterscreen
# Details: ATP depletion, Kinase-Glo luminescence
# Source text: NIH Molecular Libraries Probe Production Centers Network [MLPCN] NIH Chemical Genomics Center [NCGC] MLPCN Grant: R03 MH085689-01 Assay Submitter (PI): Kent Lai (University of Utah School of Medicine, 50 N Mario Capecchi Drive, Salt Lake City, UT 84132) NCGC Assay Overview The GHMP kinase family is a unique class of important enzymes that plays an essential role in many metabolic processes. It contains more than 170 protein members among which are the galactokinase (GALK) and the CMK enzymes. GALK plays a crucial role in galactose processing and is a potential therapeutic target for Classic Galactosemia (OMIM: 230400). CMK is involved for the non-mevalonate synthesis of isoprenoids precursors and natural products like sterols or ubiquinones which are important to many biological functions. […]
# NCGC Assay Protocol Summary: Three uL/well of substrate solution (15 uM ATP, 30 uM CDP-ME, 20 mM HEPES pH8.0, 5 mM MgCl2, 40 mM KCl, 1 mM DTT, 0.01% BSA final concentration) was dispensed into 1536-well, assay plates (Greiner, solid white medium-binding plates) with Aurora Discovery BioRAPTR Flying Reagent Dispenser (FRD; Beckton-Dickenson). […] After 1 min, luminescence was detected with the ViewLux plate reader (Perkin Elmer, Waltham, MA) using a 1 sec exposure time and 2x binning settings.
# Sequence of 4-diphosphocytidyl-2-C-methyl-D-erythritol kinase, chloroplastic (Arabidopsis thaliana) (O81014 whole entry, looked up): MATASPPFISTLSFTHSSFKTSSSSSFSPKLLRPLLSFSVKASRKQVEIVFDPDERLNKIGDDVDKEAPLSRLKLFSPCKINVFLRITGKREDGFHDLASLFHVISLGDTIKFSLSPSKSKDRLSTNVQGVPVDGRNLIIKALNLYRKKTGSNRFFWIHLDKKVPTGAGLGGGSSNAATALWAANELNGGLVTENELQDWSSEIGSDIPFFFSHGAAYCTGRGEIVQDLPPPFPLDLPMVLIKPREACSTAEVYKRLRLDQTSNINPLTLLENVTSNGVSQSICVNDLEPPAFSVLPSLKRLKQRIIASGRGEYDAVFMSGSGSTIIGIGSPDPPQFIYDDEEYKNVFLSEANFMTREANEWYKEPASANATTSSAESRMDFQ
smiles,measurement,value
Cc1cc2c(C(C)C)c(O)c(O)c(C=O)c2c(O)c1-c1c(C)cc2c(C(C)C)c(O)c(O)c(C=O)c2c1O,Potency,47.3 µM (active)
